Assay [1] deals with Retinoic acid receptor RXR-alpha (Homo sapiens) (UniProt P19793). In words: qHTS assay to identify small molecule agonists of the RXR signaling pathway (AID 1159527; calls by dose curve; note: nearly all actives have a fitted effect of over 35% in size). In short, it runs like this: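 qHTS of the Tox21 10K library in GeneBLAzer RXR-alpha HEK 293T cells carrying a beta-lactamase reporter […]; 16 hr treatment, 9-cis retinoic acid as agonist control, FRET read-out.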

Assay [2] can be described thus: qHTS assay to identify small molecule agonists of the RXR signaling pathway - cell viability counter screen (AID 1159529). Note: nearly all actives have a fitted effect of over 50% in size. Note: potency is the fitted concentration of half-maximal effect. In short, it runs like this:
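Cell viability is measured by CellTiter-Glo luminescence, 30 min at room temperature, in wells already read for beta-lactamase. Engineered HEK 293T cells (RXR-alpha-UAS-bla) are dosed 16 hr at 37 C. Tetraoctyl ammonium bromide serves as positive control.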

Assay [3] can be described thus: qHTS assay to identify small molecule antagonists of the retinoid acid receptor (RAR) signaling pathway - cell viability counter screen (AID 1159551). Note: nearly all actives have a fitted effect of over 35% in size. In short, it runs like this:
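Luminescent ATP quantitation (CellTiter-Glo) gave cell viability in C3RL4 cells exposed to test chemicals for 6 h at 37 C alongside 1 uM final retinol.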
In general terms: In qHTS, concentration-response curves come from the screen itself.

The nature of assay [4]: qHTS assay to identify small molecule antagonists of the retinoic acid receptor (RAR) signaling pathway (AID 1159552; note: nearly all actives have a fitted effect of over 50% in size). In short, it runs like this: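 Quantitative HTS in C3RL4 RARE-luciferase reporter cells. Compounds were added with 1 uM (final) retinol; luminescence was read after 6 hr.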
A short description of assay [5]: qHTS assay to identify small molecule agonists of the retinoic acid receptor (RAR) signaling pathway (AID 1159553). Note: potency is the fitted concentration of half-maximal effect. In short, it runs like this: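 Luminescence from a RARE-driven luciferase reporter in C3RL4 cells served as the read-out, measured after 30 min with detection reagent at room temperature. Compounds in DMSO were applied for 6 hr at 37 C following overnight seeding.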

Assay [6] can be described thus: qHTS assay to identify small molecule antagonists of the estrogen related receptor (ERR) signaling pathway - cell viability counter screen (AID 1224818). Note: series mostly up to about 46 µM. In short, it runs like this: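 Multiplexed counter screen to separate cytotoxic compounds from true ERR modulators. ERR cells received DMSO-dissolved compounds after a 6 h pre-incubation, were exposed 17.5 h at 37 C, then assayed with CellTiter-Fluor fluorescence.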

The nature of assay [7]: qHTS assay to identify small molecule antagonists of the estrogen related receptor signaling pathway with the pleiotropic PPARgamma coactivator (PGC) cell viability counter screen (AID 1224822; note: series mostly up to about 46 µM). In short, it runs like this: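 Cells: PGC/ERR, 2,000/well, 1536-well format. Pre-incubation 6 h, 37 C/5% CO2. Compound exposure 17.5 h, 37 C. Detection: CellTiter-Fluor, 30 min, fluorescence.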

Records with an inconclusive call do not appear. Entries that show only a call come without a potency. The source made the active and inactive calls. Unless noted, calls come from the whole dose curve; as a rule, active = well fitted curve in the direction sought with a large enough effect in the repeat runs; inconclusive = weak or mixed curves; inactive = no such curve, though single readings can be large; an effect the other way counts as inactive or inconclusive.

Chain of Retinoic acid receptor RXR-alpha (Homo sapiens) (P19793 whole entry, looked up): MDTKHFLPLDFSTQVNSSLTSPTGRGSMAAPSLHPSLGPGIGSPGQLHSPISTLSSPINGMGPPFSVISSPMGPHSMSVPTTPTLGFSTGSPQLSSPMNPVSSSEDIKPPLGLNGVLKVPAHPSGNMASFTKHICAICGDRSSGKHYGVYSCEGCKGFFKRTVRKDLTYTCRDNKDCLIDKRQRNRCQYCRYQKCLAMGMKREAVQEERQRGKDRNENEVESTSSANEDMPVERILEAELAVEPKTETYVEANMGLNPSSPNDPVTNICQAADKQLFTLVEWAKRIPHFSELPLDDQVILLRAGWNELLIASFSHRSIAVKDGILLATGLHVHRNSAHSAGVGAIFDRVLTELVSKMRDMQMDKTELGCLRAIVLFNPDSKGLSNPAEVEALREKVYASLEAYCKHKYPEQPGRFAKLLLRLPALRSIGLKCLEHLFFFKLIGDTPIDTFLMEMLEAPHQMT

As to `CC1(C)[C@@H]2CC[C@]3(C2)[C@@H]1C(=O)CCC3(C)C`, the call in assay [1], in assay [3] and in assay [4] was inactive. The Potency entry in assay [2] and in assay [5] was “inactive” each time.
`FC(F)(Cl)C(F)(Cl)Cl`: in assay [2], the Potency result was “inactive”. In assay [3], the outcome was inactive.
For the compound `CCc1c(C)[nH]c2c1C(=O)C(CN1CCOCC1)CC2` (configuration not stated), the compound was classed as inactive in assay [1], in assay [3], in assay [4], in assay [6] and in assay [7]. The Potency result in assay [2] and in assay [5] was “inactive” in each case.
For the compound `O=C(O)c1c2ccccc2cc2ccccc12`, the Potency result in assay [2] was “inactive”. Moreover, in assay [3], the outcome was inactive.
For `CCCCCCCCOCCCN`, the compound was classed as inactive in assay [1], in assay [3] and in assay [4]. Besides, the Potency result in assay [2] and in assay [5] was “inactive” each time.
`CCCCCCCCCCCCCCCCN`: the compound was called inactive in assay [1], in assay [3] and in assay [4]. Moreover, the Potency entry in assay [2] and in assay [5] was “inactive” in each case.
As for `O=Cc1ccc([N+](=O)[O-])cc1`, the call in assay [1], in assay [3] and in assay [4] was inactive. Further, in assay [2], the Potency result is “inactive”. In addition, the Potency in assay [5] is 19.4 µM (active).
For the compound `Cc1ccc(S(=O)(=O)NC(=O)NC2CCCC2)cc1`, the result in assay [1], in assay [3] and in assay [4] was inactive. For the same compound, the Potency result in assay [2] and in assay [5] was “inactive” each time.
Regarding `O=C(OC1C[C@H]2CC[C@@H](C1)[N+]21CCCC1)C(O)(c1ccccc1)c1ccccc1` (some centres not stated), the outcome in assay [1], in assay [3] and in assay [4] was inactive. Also, in assay [5], the Potency result is “inactive”.
With `CCCCCO`, the Potency entry in assay [2] was “inactive”. The outcome in assay [3] was inactive.
In the case of `O=C(c1ccco1)N1CCNCC1`, the compound was classed as inactive in assay [1], in assay [3] and in assay [4]. Further, the Potency entry in assay [2] and in assay [5] was “inactive” in each case.
In the case of `CCCCCCCCCCCCCCCCC(=O)O`, the result in assay [1], in assay [3] and in assay [4] was inactive. The Potency entry in assay [2] and in assay [5] was “inactive” each time.
For `C=CC(O)CCCCC` (configuration not stated), in assay [2], the Potency result was “inactive”. For the same compound, the outcome in assay [3] was inactive.
As to `O=C(Cl)c1cc(Cl)cc(Cl)c1`, the Potency result in assay [2] was “inactive”. Besides, the outcome in assay [3] was inactive.
Take `COc1ccc(/C(C)=C/C(=O)O)c(OC)c1`: the Potency entry in assay [2] was “inactive”. In assay [3], the compound was classed as inactive.
On to `Sc1nc(S)nc(S)n1`, for which, in assay [2], the Potency result was “inactive”. Moreover, in assay [3], the outcome was inactive.
Consider `O=C(OCCN1CCOCC1)c1cccnc1Nc1cccc(C(F)(F)F)c1`, for which the Potency result in assay [2] was “inactive”. The call in assay [3] was inactive.
As to `O=C(NC1CCN(CCc2c[nH]c3ccccc23)CC1)c1ccccc1`, the compound was classed as inactive in assay [1], in assay [3] and in assay [4]. Further, the Potency entry in assay [2] and in assay [5] was “inactive” each time.
For `C=C[Si](OCC)(OCC)OCC`, the Potency entry in assay [2] is “inactive”. Further, the result in assay [3] was inactive.
For the compound `CC(Cc1ccccc1)(NC(=O)CN)c1ccccc1` (configuration not stated), the compound was classed as inactive in assay [1], in assay [3] and in assay [4]. The Potency result in assay [2] and in assay [5] was “inactive” in each case.
For `COc1ccc(CN(CCN(C)C)c2ncccn2)cc1`, the compound was classed as inactive in assay [1], in assay [3] and in assay [4]. In assay [5], the Potency entry is “inactive”.
Turning to `CCCCCCCCNC`, the Potency result in assay [2] was “inactive”. Also, the result in assay [3] was inactive.
In the case of `c1ccc(CCNc2nc(-c3ccccc3)cs2)cc1`, the result in assay [1], in assay [3] and in assay [4] was inactive. For the same compound, in assay [2], the Potency result was “inactive”. Further, the Potency in assay [5] is 2.11 µM (active).
`Cc1ccc(Cl)c(OCC(O)CNC(C)(C)C)c1` (configuration not stated): the compound was classed as inactive in assay [1], in assay [3] and in assay [4]. In addition, the Potency entry in assay [2] and in assay [5] was “inactive” in each case.
For the compound `Cc1nc(C)c(C)nc1C`, the Potency result in assay [2] is “inactive”. For the same compound, the call in assay [3] was inactive.
With `C1CCN(CN2CCCCC2)CC1`, the Potency result in assay [2] is “inactive”. Further, the compound was called inactive in assay [3].
As to `CCCCCCCCCCCCSC#N`, the Potency entry in assay [2] is “inactive”. In addition, the outcome in assay [3] was inactive.
`Cc1cccc(C)c1NC(=O)CN1CCCC1`: the compound was classed as inactive in assay [1], in assay [3] and in assay [4]. Further, the Potency entry in assay [2] and in assay [5] was “inactive” in each case.
For the compound `CC(CC(C#N)(c1ccccc1)C(C)C)N(C)C` (configuration not stated), the compound was called inactive in assay [1], in assay [3] and in assay [4]. Further, the Potency entry in assay [2] and in assay [5] was “inactive” each time.
With `CCc1cnc(C(=O)O)c(C(=O)O)c1`, the Potency entry in assay [2] was “inactive”. Further, in assay [3], the result was inactive.
As to `CC(=O)S[C@H](C(=O)N[C@H]1Cc2ccccc2[C@H]2CCC[C@@H](C(=O)O)N2C1=O)C(C)C`, the Potency entry in assay [2] was “inactive”. In addition, the result in assay [3] was inactive.
On to `Cc1cc(C)c(C)c(O)c1`, for which the outcome in assay [1], in assay [3] and in assay [4] was inactive. In addition, the Potency entry in assay [2] and in assay [5] was “inactive” throughout.
Take `CC(C)(C)c1cc(C=O)cc(C(C)(C)C)c1O`: the Potency result in assay [2] is “inactive”. Further, the result in assay [3] was inactive.
With `CCC(=O)O[C@@H]1C[C@H]2CC[C@]1(C)C2(C)C`, the result in assay [1], in assay [3] and in assay [4] was inactive. The Potency result in assay [2] and in assay [5] was “inactive” each time.
`C=CC(=O)OCCCCCCCCCC`: the compound was classed as inactive in assay [1], in assay [3] and in assay [4]. Besides, the Potency result in assay [2] and in assay [5] was “inactive” each time.
With `C[C@@H](O)[C@H]1C(=O)N2C(C(=O)O)=C(S[C@@H]3CN[C@H](CNS(N)(=O)=O)C3)[C@H](C)[C@H]12`, the Potency result in assay [2] is “inactive”. Besides, the result in assay [3] was inactive.
For the compound `CC(COc1ccccc1)NC(C)C(O)c1ccc(O)cc1` (configuration not stated), the result in assay [1], in assay [3] and in assay [4] was inactive. Besides, the Potency result in assay [2] and in assay [5] was “inactive” in each case.
Regarding `Clc1cccc(C(c2ccc3nc[nH]c3c2)n2ccnc2)c1` (configuration not stated), the Potency result in assay [2] is “inactive”. In assay [3], the call was inactive.
Regarding `OCCc1ccncc1`, the call in assay [1], in assay [3] and in assay [4] was inactive. Further, the Potency result in assay [2] and in assay [5] was “inactive” each time.
As to `CC(C(=O)O)c1ccc2c(c1)Cc1cccnc1O2` (configuration not stated), the Potency result in assay [2] and in assay [5] was “inactive” each time. The call in assay [3] and in assay [4] was inactive.
As to `O=C(O)c1cccc(C(=O)O)c1C(=O)O`, in assay [2], the Potency was 24.8 µM (active). The outcome in assay [3] and in assay [4] was inactive. Moreover, the Potency result in assay [5] was “inactive”.
`CC(C)=CCC/C(C)=C/C=N/O`: the Potency entry in assay [2] and in assay [5] was “inactive” throughout. For the same compound, the outcome in assay [3] and in assay [4] was inactive.
Take `CCc1ccc(C(=O)C(C)CN2CCCCC2)cc1` (configuration not stated): the Potency entry in assay [2] and in assay [5] was “inactive” throughout. For the same compound, the outcome in assay [3] and in assay [4] was inactive.

These data come from PubChem BioAssay (Tox21).
